Calls of active or inactive are those of the source. How the source made its calls: active means hit-call score of the fitted dose curve at least 0.9, where 1 is the maximum; inactive means score below 0.9.

E-selectin (Homo sapiens), sequence (P16581 whole entry, looked up): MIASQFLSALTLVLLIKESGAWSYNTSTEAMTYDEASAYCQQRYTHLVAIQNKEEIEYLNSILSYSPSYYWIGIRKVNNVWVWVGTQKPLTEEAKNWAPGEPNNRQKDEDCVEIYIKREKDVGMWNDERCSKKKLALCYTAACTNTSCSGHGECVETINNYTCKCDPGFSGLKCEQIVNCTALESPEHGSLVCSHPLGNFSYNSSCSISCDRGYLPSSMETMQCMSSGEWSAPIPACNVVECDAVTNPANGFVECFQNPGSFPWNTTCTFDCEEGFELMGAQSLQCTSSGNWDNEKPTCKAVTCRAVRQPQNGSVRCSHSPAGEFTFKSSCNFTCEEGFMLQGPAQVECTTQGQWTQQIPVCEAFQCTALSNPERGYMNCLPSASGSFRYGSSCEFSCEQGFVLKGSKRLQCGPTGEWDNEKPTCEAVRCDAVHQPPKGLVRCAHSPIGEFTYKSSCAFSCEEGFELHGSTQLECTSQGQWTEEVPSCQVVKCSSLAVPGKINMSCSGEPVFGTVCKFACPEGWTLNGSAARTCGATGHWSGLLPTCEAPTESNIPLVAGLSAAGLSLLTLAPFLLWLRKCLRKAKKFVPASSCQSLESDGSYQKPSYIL

Read-out in one test: Monocyte Chemoattractant Protein-1 (MCP1), CCL2 (gene 6347)
The test can be described thus: BSK_SAg_MCP1: BioMAP Diversity Plus: SAg Assay for Monocyte Chemoattractant Protein-1 (MCP1) Biomarker Activity (AID 2283090). The conditions noted are these: primary human HUVEC with PBMC; actives raise or lower the signal. The method, boiled down: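 Values derive from bidirectional fitting of ELISA-measured MCP1 against DMSO controls. Readings were taken 24 h after dosing human vascular endothelial cells co-cultured with peripheral blood mononuclear cells under superantigen stimulation.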
Turning to `CCCCN1C(=O)[C@@H]([C@H](O)C2CCCCC2)NC(=O)C12CCN(Cc1ccc(Oc3ccc(C(=O)O)cc3)cc1)CC2`, the result was inactive.
As to `OCc1c[nH]c2ccccc12`, the result was inactive.
Regarding `C[C@]12C=CC(=O)C=C1CC[C@H]1[C@@H]3C[C@@H](O)[C@](O)(C(=O)CO)[C@@]3(C)C[C@H](O)[C@@]12F`, the AC50 was 5.08 µM (active).
Consider `S=P(N1CC1)(N1CC1)N1CC1`, for which the outcome was inactive.
Turning to `Cc1ccc(S(=O)(=O)NC(=O)NN2CCCCCC2)cc1`, the result was inactive.
On to `CC(C)c1nnc2ccc(-c3ocnc3-c3cc(F)ccc3F)cn12`, for which the concentration at half-maximal activity (AC50) was 3.97 µM (active).
With `CCCCCCCCCCCCCCO`, the AC50 was 34.2 µM (active).
Consider `COCc1nnc(-c2ccc[n+]([O-])c2)n1-c1c(Cl)c(Cl)cc2[nH]c(=O)c(=O)[nH]c12`, for which the result was inactive.
With `OC(CCl)CCl`, the outcome was inactive.
For the compound `CCn1nc(C)c2c1C(=O)NCC(c1ccc(O)cc1)=N2`, the AC50 is 4.49 µM (active).
For `O=S1(=O)CCCO1`, the result was inactive.
Take `CCc1ccc(O)c(C(C)(C)C)c1`: the AC50 is 20 µM (active).
In the case of `FC(F)=C(F)C(F)(F)C(F)(F)C(F)(F)C(F)(F)C(F)(F)C(F)(F)F`, the outcome was inactive.
For `NNC(=O)c1ccncc1`, the outcome was inactive.
For the compound `OC[C@H]1O[C@@H]2O[C@H]3[C@H](O)[C@@H](O)[C@@H](O[C@H]4[C@H](O)[C@@H](O)[C@@H](O[C@H]5[C@H](O)[C@@H](O)[C@@H](O[C@H]6[C@H](O)[C@@H](O)[C@@H](O[C@H]7[C@H](O)[C@@H](O)[C@@H](O[C@H]1[C@H](O)[C@H]2O)O[C@@H]7CO)O[C@@H]6CO)O[C@@H]5CO)O[C@@H]4CO)O[C@@H]3CO`, the outcome was inactive.
In the case of `OCC(CO)(CO)CO`, the result was inactive.

Read-out in a further test: E-selectin (Homo sapiens) (UniProt P16581)
The test can be described thus: BSK_SAg_Eselectin: BioMAP Diversity Plus: SAg Assay for Eselectin Biomarker Activity (AID 2283091). Particulars: primary human HUVEC with PBMC; actives raise or lower the signal. The procedure, abridged: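 Human umbilical vein endothelial cells co-cultured with peripheral blood mononuclear cells, SAg system. E-selectin is measured by ELISA 24 h after dosing and fitted bidirectionally against DMSO. Cytotoxicity is checked by SRB staining of parallel cultures.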
As to `CCCCN1C(=O)[C@@H]([C@H](O)C2CCCCC2)NC(=O)C12CCN(Cc1ccc(Oc3ccc(C(=O)O)cc3)cc1)CC2`, the outcome was inactive.
Take `C[Si](C)(C)C(F)(F)C(F)(F)C(F)(F)F`: the result was inactive.
Still for that read-out and setting: for `OCc1c[nH]c2ccccc12` the value was “inactive”.
As for `C[C@]12C=CC(=O)C=C1CC[C@H]1[C@@H]3C[C@@H](O)[C@](O)(C(=O)CO)[C@@]3(C)C[C@H](O)[C@@]12F`, the AC50 was 3.66 µM (active).
Turning to `S=P(N1CC1)(N1CC1)N1CC1`, the result was inactive.
Turning to `CCCOc1ccc(S(=O)(=O)N2CCN(CC)CC2)cc1-c1nc2c(CC)n(Cc3ccccn3)nc2c(=O)[nH]1`, the result was inactive.
With `Cc1ccc(S(=O)(=O)NC(=O)NN2CCCCCC2)cc1`, the result was inactive.
As to `CC(C)c1nnc2ccc(-c3ocnc3-c3cc(F)ccc3F)cn12`, the AC50 was 10.6 µM (active).
Consider `CCCCCCCCCCCCCCO`, for which the half-maximal activity concentration (AC50) was 36.3 µM (active).
`OC[C@H]1O[C@@](CO)(O[C@H]2O[C@H](CO)[C@@H](O)[C@H](O)[C@H]2O)[C@@H](O)[C@@H]1O`: the outcome was inactive.
On to `COCc1nnc(-c2ccc[n+]([O-])c2)n1-c1c(Cl)c(Cl)cc2[nH]c(=O)c(=O)[nH]c12`, for which the result was inactive.
Turning to `O=C(Cl)C(F)(F)C(F)(F)C(F)(F)C(=O)Cl`, the outcome was inactive.
`OC(CCl)CCl`: the outcome was inactive.
On to `CCn1nc(C)c2c1C(=O)NCC(c1ccc(O)cc1)=N2`, for which the AC50 was 0.435 µM (active).
Regarding `O=S1(=O)CCCO1`, the outcome was inactive.
For `c1ccc(C(O[C@@H]2CCCN(CCc3ccc4c(c3)OCO4)C2)c2ccccc2)cc1`, the AC50 is 27.6 µM (active).
Turning to `O=S(=O)(O)CCC(F)(F)C(F)(F)C(F)(F)C(F)(F)C(F)(F)C(F)(F)F`, the result was inactive.
For `NC(=O)N1c2ccccc2C=Cc2ccccc21`, the result was inactive.
For `c1ccc2c(c1)-c1cccc3c1c-2cc1ccccc13`, the half-maximal activity concentration (AC50) is 0.566 µM (active).
For `CCOc1ccc2[nH]cc(C(=O)NCc3ccccc3)c(=O)c2n1`, the outcome was inactive.
As for `CCc1ccc(O)c(C(C)(C)C)c1`, the AC50 was 29.6 µM (active).
`CCc1cccc(CC)c1N`: the result was inactive.
For `FC(F)=C(F)C(F)(F)C(F)(F)C(F)(F)C(F)(F)C(F)(F)C(F)(F)F`, the result was inactive.
Turning to `NNC(=O)c1ccncc1`, the outcome was inactive.
The same measure, in the same setting: the same measure for `OC[C@H]1O[C@@H]2O[C@H]3[C@H](O)[C@@H](O)[C@@H](O[C@H]4[C@H](O)[C@@H](O)[C@@H](O[C@H]5[C@H](O)[C@@H](O)[C@@H](O[C@H]6[C@H](O)[C@@H](O)[C@@H](O[C@H]7[C@H](O)[C@@H](O)[C@@H](O[C@H]1[C@H](O)[C@H]2O)O[C@@H]7CO)O[C@@H]6CO)O[C@@H]5CO)O[C@@H]4CO)O[C@@H]3CO`: “inactive”; for `CCCCCCCC1CCC(=O)O1` (stereo not drawn): “inactive”; for `OCC(CO)(CO)CO`: “inactive”.

For the origin of these results see PubChem BioAssay (EPA / NIEHS).
